In experiment [1] the test system is Wnt5a (protein binding on small-molecule microarray). In words: Wnt5a binders on small-molecule microarray, primary screen, biophysical, 635/667 nm fluorescence (AID 1142).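 Also: fluorescence read at 667 nm with signal to noise per printed feature.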 Particulars: 635 nm fluorescence, higher = more signal.
Experiment [2] is described as follows: cell viability in Huh7 cells, primary screen, cytotoxicity control for HCV replication inhibitor project, CellTiter-Glo luminescence, basal, 48 h (AID 1143).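 Also: Huh7 hepatoma cells carrying a hepatitis C replication reporter with no stimulus; test concentration not given here.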 The following applies: Huh7 HCV replicon, higher = more signal, called active from +8 up or from −8 down.
The nature of experiment [3]: P. aeruginosa biofilm formation inhibitors, primary screen, PAO1 strain, BacTiter-Glo luminescence, LB-PBS (AID 1144). The following applies: 12 h, higher = more signal.
A short description of experiment [4]: CREB reporter modulators without forskolin, primary screen, cell-based, PC12, CRE-LacZ reporter, unstimulated (AID 1145). Particulars: no forskolin, luminescence, 4.5 h, higher = more signal, called active from +8 up or from −8 down.
Experiment [5] can be described thus: CREB reporter modulators under forskolin, primary screen, cell-based, PC12, CRE-LacZ reporter, forskolin-stimulated (AID 1146).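 Also: PC12 cells with 6xCRE LacZ reporter stimulated by forskolin 10 µM; beta-galactosidase reporter signal reflecting CREB driven transcription.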 Particulars: luminescence, 4.5 h, higher = more signal, called active from +8 up or from −8 down.
Experiment [6] has as its target Streptavidin (Streptomyces avidinii) (UniProt P22629). In words: streptavidin binders on small-molecule microarray, primary screen, artefact control for SMM compound annotation, biophysical, 635/667 nm fluorescence (AID 1147).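 Also: signal reflects streptavidin binding to arrayed compounds as a control protein.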 Particulars: streptavidin binding, higher = more signal.
A short description of experiment [7]: small-molecule binders of probe aInhba, primary screen, biochemical, small-molecule microarray, 635/667 nm fluorescence (AID 1148).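 Also: score merges 667nm spot fluorescence with signal-to-noise for antibody binding to printed compounds.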 Particulars: higher = more signal.
Experiment [8] deals with Torsin-1A (Homo sapiens) (UniProt O14656). In words: torsin A binders from cell lysate, primary screen, small-molecule microarray, wild-type, 635/667 nm (AID 1149). The following applies: COS7 hTOR1A-WT lysate, 635 nm fluorescence, higher = more signal.
Torsin-1A (Homo sapiens), sequence (O14656 whole entry, looked up): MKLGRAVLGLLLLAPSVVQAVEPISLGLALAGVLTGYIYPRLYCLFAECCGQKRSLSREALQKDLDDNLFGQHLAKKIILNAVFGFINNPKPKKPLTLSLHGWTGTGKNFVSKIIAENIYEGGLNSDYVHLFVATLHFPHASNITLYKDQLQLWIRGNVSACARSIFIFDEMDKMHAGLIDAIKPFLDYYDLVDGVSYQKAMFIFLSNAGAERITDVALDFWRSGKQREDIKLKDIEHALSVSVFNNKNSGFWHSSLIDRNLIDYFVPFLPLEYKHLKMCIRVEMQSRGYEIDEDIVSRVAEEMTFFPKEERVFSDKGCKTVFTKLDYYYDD
The target is the same in experiment [9]. Kind of experiment: small-molecule binders of mutant TOR1A in lysate, primary screen, cell lysate, small-molecule microarray, COS7 lysate, 635/667 nm fluorescence (AID 1150).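 Also: score pools 667 nm emission and signal to noise measuring lysate protein binding.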 Particulars: COS7 hTOR1A mutant lysate, 635 nm fluorescence, higher = more signal.
Experiment [10] concerns Sonic hedgehog protein (Shh). In words: small-molecule binders of Shh protein, primary screen, biochemical, small-molecule microarray, 635/667 nm fluorescence (AID 1151).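 Also: Shh protein binding to compounds spotted on small-molecule microarray slides; score combines spot fluorescence intensity with signal-to-noise across triplicate slides.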 The following applies: small-molecule microarray binding, 635 nm fluorescence; higher = more signal.
The nature of experiment [11]: E. coli DRC41 culture turbidity changes, primary screen, E. coli filamentation inducer project, strain DRC41, OD650, 48 h (AID 1152).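 Also: E. coli MC1000 strain DRC41 lacking acrAB efflux pump and sulA.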 Particulars: E. coli DRC41 (acrAB sulA), higher = more signal, called active from +8 up or from −8 down.
Experiment [12] is described as follows: small-molecule binders of probe aLefty1, primary screen, biochemical, small-molecule microarray, 635/667 nm fluorescence (AID 1153).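 Also: score merges spot fluorescence with signal-to-noise ratio from the scanned slide images.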 Particulars: higher = more signal.
A short description of experiment [13]: PSAC antagonists in infected red cells, primary screen, cell-based, P. falciparum Indochina, OD700, 1 h (AID 1154). The following applies: P. falciparum Indochina infected RBC osmotic lysis, higher = more signal, called active from +8 up or from −8 down.
The nature of experiment [14]: PSAC antagonists in infected red cells, primary screen, cell-based, P. falciparum Indochina, OD700, 2 h (AID 1155).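 Also: lysis reports solute entry through the parasite surface anion channel PSAC; channel blockers reduce lysis of infected cells.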 The following applies: P. falciparum Indochina infected erythrocytes, osmotic lysis OD700; higher = more signal, called active from +8 up or from −8 down.
Experiment [15] in a line: osmotic lysis modulators in infected erythrocytes, primary screen, PSAC antagonist project, cell-based, P. falciparum Indochina, OD700, 3 h (AID 1156). Particulars: higher = more signal, called active from +8 up or from −8 down.
The nature of experiment [16]: PSAC antagonists in infected red cells, primary screen, cell-based, P. falciparum Indochina, OD700, 18 h (AID 1157). Particulars: P. falciparum Indochina infected erythrocytes, osmotic lysis OD700, 18 h; higher = more signal, called active from +8 up or from −8 down.
A short description of experiment [17]: modulators of S6 phosphorylation in cells, primary screen, cell-based, A549, cytoblot, luminescence, serum-stimulated (AID 1158).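 Also: serum-stimulated A549 lung adenocarcinoma cells; signal is phosphorylated S6 detected by cytoblot immunostaining with HRP secondary.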 The following applies: A549 phospho-S6 cytoblot, 5 h, higher = more signal.
Experiment [18] has as its target NADPH oxidase 2 (Homo sapiens) (UniProt P04839). Kind of experiment: NOX2-dependent H2O2 signal modulators, primary screen, NOX inhibitor project, cell-based, HEK293-NOX2, PMA-stimulated, Amplex Red fluorescence (AID 1159). Also: test concentration not given here. The following applies: 45 min, higher = more signal, called active from +8 up or from −8 down.
Experiment [19] addresses NADPH oxidase 4 (Homo sapiens) (UniProt Q9NPH5). Kind of experiment: NOX4-dependent H2O2 signal modulators, primary screen, NOX inhibitor project, cell-based, HEK293-NOX4, tetracycline-induced, Amplex Red fluorescence (AID 1160). Particulars: 45 min, higher = more signal, called active from +8 up or from −8 down.
The target of experiment [20] is NADPH oxidase 5 (Homo sapiens) (UniProt Q96PH1). Kind of experiment: NOX5-dependent H2O2 signal modulators, primary screen, NOX inhibitor project, cell-based, HEK293-NOX5, Amplex Red fluorescence (AID 1161). The following applies: HEK293-NOX5, ionomycin, 45 min, higher = more signal.
NADPH oxidase 5 (Homo sapiens), sequence (Q96PH1 whole entry, looked up): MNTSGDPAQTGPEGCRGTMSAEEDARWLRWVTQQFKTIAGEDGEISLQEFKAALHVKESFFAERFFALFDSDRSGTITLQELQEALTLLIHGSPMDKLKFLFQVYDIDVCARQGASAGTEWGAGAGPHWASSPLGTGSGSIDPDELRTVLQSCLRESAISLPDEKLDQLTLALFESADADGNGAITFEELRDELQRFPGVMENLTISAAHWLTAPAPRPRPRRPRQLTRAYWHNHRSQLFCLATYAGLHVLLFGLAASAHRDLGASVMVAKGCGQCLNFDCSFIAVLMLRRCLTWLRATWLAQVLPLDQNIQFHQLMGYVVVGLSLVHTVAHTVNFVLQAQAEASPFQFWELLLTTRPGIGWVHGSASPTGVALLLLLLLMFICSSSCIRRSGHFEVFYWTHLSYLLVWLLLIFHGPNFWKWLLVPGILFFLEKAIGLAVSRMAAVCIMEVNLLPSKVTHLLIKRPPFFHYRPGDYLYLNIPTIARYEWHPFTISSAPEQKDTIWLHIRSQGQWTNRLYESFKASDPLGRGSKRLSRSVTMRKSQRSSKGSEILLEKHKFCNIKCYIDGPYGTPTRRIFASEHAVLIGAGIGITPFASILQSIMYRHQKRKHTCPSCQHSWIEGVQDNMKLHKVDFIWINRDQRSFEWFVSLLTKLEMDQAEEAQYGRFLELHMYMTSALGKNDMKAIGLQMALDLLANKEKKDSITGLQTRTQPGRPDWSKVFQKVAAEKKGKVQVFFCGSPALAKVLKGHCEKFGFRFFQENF

Each structure is given as a SMILES string. Active and inactive are the calls of the source. Unless noted, no rule for the calls is given here.

Streptavidin (Streptomyces avidinii), sequence (P22629 whole entry, looked up): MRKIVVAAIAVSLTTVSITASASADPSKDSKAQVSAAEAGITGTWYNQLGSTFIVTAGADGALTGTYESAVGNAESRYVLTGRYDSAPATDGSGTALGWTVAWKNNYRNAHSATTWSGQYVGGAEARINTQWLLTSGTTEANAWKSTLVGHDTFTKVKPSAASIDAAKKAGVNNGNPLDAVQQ
NADPH oxidase 4 (Homo sapiens), sequence (Q9NPH5 whole entry, looked up): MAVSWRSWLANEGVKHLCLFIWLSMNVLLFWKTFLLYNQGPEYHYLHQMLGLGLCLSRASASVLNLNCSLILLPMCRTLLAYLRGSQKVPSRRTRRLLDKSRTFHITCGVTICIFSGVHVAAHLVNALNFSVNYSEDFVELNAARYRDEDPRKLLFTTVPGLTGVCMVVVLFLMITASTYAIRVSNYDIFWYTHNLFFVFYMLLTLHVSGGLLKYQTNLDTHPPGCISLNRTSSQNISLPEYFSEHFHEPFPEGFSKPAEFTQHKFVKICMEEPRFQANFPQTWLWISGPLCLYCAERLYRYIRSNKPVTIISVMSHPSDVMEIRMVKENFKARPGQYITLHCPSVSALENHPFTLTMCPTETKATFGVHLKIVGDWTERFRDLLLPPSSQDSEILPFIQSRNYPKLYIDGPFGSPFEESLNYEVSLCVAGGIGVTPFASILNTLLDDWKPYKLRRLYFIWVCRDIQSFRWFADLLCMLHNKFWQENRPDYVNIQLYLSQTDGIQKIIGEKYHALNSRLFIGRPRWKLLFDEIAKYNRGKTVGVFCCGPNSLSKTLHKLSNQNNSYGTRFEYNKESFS
NADPH oxidase 2 (Homo sapiens), sequence (P04839 whole entry, looked up): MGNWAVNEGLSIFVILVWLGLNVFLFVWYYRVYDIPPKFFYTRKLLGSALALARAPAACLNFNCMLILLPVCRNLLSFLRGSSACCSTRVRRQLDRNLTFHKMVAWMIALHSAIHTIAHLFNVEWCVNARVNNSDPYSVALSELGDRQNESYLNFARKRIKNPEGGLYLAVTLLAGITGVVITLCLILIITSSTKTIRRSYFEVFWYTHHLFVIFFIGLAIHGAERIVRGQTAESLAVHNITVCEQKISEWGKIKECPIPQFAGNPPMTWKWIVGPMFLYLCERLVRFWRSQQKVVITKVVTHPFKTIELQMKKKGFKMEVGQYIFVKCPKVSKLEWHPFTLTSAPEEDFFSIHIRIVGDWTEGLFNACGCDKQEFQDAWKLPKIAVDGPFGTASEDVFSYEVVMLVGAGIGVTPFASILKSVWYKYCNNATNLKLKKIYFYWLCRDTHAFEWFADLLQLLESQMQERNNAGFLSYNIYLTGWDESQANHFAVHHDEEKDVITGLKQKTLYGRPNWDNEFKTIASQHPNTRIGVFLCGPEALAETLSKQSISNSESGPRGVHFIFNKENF

`C#CCN(Cc1ccccc1Br)[C@H](/C=C/c1ccccc1)[C@@H](O)Cc1ccccc1`: the composite z-score in [1] is -0.356; in experiment [6], -0.385; in experiment [7], -0.179; in experiment [8], -0.622; in experiment [9] it was 0.543; in experiment [10], -0.866. The composite z-score in [12] came to 0.0999. Besides, the z-score in [2] was -2.2 (inactive); in experiment [3], -0.109 (inactive); in [4], 2.49 (inactive); in [5], -0.697 (inactive); in experiment [11], 1.47 (inactive); in experiment [13], 1.22 (inactive). Also, the z-score in [14] was 0.535 (inactive); in experiment [15], -0.553 (inactive); in experiment [16] it was 0.132 (inactive); in experiment [17] it was -0.135; in experiment [18] it was -0.193 (inactive); in [19], 0.109 (inactive). In experiment [20], this compound had a z-score of -0.639.
With `[N-]=[N+]=Nc1ccccc1[C@@H]1OC(c2ccc(OCCCO)cc2)=N[C@]1(Cc1ccccc1)C(=O)O`, the composite z-score is 0.343 in experiment [1]; 0.723 in experiment [6]; 0.207 in experiment [7]; 0.0692 in experiment [8]; 0.285 in experiment [9]; -0.0767 in experiment [10]. In [12], this compound displayed a composite z-score of 0.433. The z-score in [2] is -0.626 (inactive); in experiment [3], 0.693 (inactive); in experiment [4], 1.05 (inactive); in experiment [5], -1.43 (inactive); in experiment [11] it was 0.78 (inactive); in experiment [13], 33.2 (active). Besides, the z-score in experiment [14] is 30 (active); in [15], 3.46 (inactive); in [16], 8.04 (active); in experiment [17], -0.465; in experiment [18], -1.61 (inactive); in experiment [19] it was 1.27 (inactive). The z-score in experiment [20] was -0.586.
In the case of `COC(=O)[C@@]1(Cc2ccc(OC)cc2)[C@H]2c3cc(C(=O)N(C)C)n(Cc4ccc(C)o4)c3C[C@H]2CN1C(=O)c1ccccc1`, the composite z-score in experiment [1] is 0.331; in [6], 0.57; in experiment [7], 0.112; in experiment [8], -0.0657; in [9], 0.567; in experiment [10], -0.797. This compound also came in with a composite z-score in experiment [12] of 0.346. In addition, the z-score in [2] is -1.93 (inactive); in experiment [3], 1.15 (inactive); in experiment [4], -0.568 (inactive); in experiment [5], -0.46 (inactive); in experiment [11], -0.155 (inactive); in [13], 4.12 (inactive). In addition, the z-score in experiment [14] is 0.057 (inactive); in experiment [15], 1.3 (inactive); in experiment [16], 0.594 (inactive); in experiment [17] it was 1.5; in experiment [18] it was -0.351 (inactive); in [19], -0.0809 (inactive). Also, the z-score in [20] was -3.41.
As to `O=C1C2C=CC(C(O)c3cccc(O)c3)N(Nc3ccc([N+](=O)[O-])cc3)C2C(=O)N1c1ccccc1` (stereo not given), the composite z-score in experiment [1] is 0.22; in [6], 0.514; in experiment [7] it was 0.0649; in experiment [8], 0.331; in experiment [9] it was 0.132; in experiment [10], -0.164. The compound also returned a composite z-score in [12] of 0.0361. Further, the z-score in experiment [2] is -0.933 (inactive); in experiment [3] it was -0.271 (inactive); in [4], -0.257 (inactive); in [5], -0.489 (inactive); in experiment [11], -0.367 (inactive); in experiment [13] it was 23.8 (active). The z-score in [14] is 5.34 (inactive); in [15], 3.57 (inactive); in experiment [16], 1.22 (inactive); in experiment [17], -0.609; in experiment [18], -2.1 (inactive); in experiment [19] it was -4.41 (inactive). In addition, the z-score in experiment [20] is -4.26.
In the case of `C=CCC(OC(C)=O)[C@@H]1[C@@H](N(Cc2ccc(-c3ccccc3)cc2)C(=O)c2ccc(-c3ccccc3)cc2)c2cc(OCCCO)ccc2N1C(=O)c1ccc2ccccc2c1` (stereo not given in full), the composite z-score in experiment [1] was 0.028; in experiment [6], 0.485; in experiment [7] it was -0.101; in experiment [8], 0.0449; in experiment [9] it was -0.0178; in experiment [10], 0.255. Also, the composite z-score in experiment [12] amounted to 0.445. Moreover, the z-score in [2] was 0.39 (inactive); in experiment [3], -0.0995 (inactive); in experiment [4] it was -0.23 (inactive); in [5], 0.318 (inactive); in experiment [11] it was -0.75 (inactive); in experiment [13] it was 0.225 (inactive). In addition, the z-score is -0.135 (inactive) in experiment [14]; -0.503 (inactive) in experiment [15]; -0.0602 (inactive) in experiment [16]; 0.6 in experiment [17]; 0.707 (inactive) in experiment [18]; 0.987 (inactive) in [19]. The same compound displayed a z-score in [20] of 0.99.

The values above are taken from PubChem BioAssay.
